Screening data deposited in PubChem by National Center for Advancing Translational Sciences (NCATS).
Shown are actives, neighbours in structure and some others; about 9.3% of the full set was active somewhere.
NPC1 promoter act: activates the NPC1 promoter | Potency, µM (top dose mostly 9.22 µM), for inactives: at the highest dose activation, actives largely listed as activators | 320,000 tested, 2.4% active | Huh7 NPC1 promoter luciferase reporter, 24 h | AID 485313; note: % of control where 0% means no effect; nearly all actives have a fitted effect of over 60% in size
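Cells: Huh7 expressing luciferase under the NPC1 promoter, 1500/well. Seeded 2 h, compound added, incubated 24 h at 37 °C. Luciferase reagent, 10 min ambient, then luminescence.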
ELG1 repair inh: blocks ELG1-dependent DNA repair in HEK293T cells | Potency, µM (top dose mostly 46.1 µM), inactives show at the top dose activity change, negative = inhibition, hits mostly inhibitors | 330,000 tested, 2.3% active | HEK293T ELG1-luciferase reporter, luminescence, 16 h; DNA damage induced by 5-fluorouridine; note: % is set by controls: 0 for no effect and ±100 for the full control effect; nearly all actives have a fitted effect of over 55% in size
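DMSO vehicle served as the neutral condition. Each well held 2,000 cells given 5-fluorouridine plus compound; after 16 hr at 37 °C/5% CO2, ONE-Glo was added and luciferase measured 30 min later.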
Rab9 prom act: activates the Rab9 promoter; Huh7 Rab9 promoter-luciferase reporter, luminescence, 24 h; Potency, µM (titrated, usually from 9.22 µM), for the others: at the highest dose activation, negative = inhibition, actives largely listed as activators; 320,000 tested, 2.8% active; AID 485297; note: % of control where 0% means no effect; nearly all actives have a fitted effect of over 60% in size
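Promoter activation is measured as luciferase luminescence in Huh7 cells stably transfected with a Rab9 promoter–luciferase construct, following 24 h compound exposure at 37 °C and 10 min reagent incubation at ambient temperature.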
ELG1 genotoxic: induces genotoxicity in HEK293T cells with luciferase-tagged ELG1. Potency, µM (top dose mostly 46 µM), for inactives: at the highest dose activity change, positive = activation, hits mostly activators. 330,000 tested, 1.3% active. HEK293T ELG1-luciferase reporter, luminescence, 16 h; note: % of control where 0% means no effect; nearly all actives have a fitted effect of over 60% in size
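ELG1-luciferase HEK293T cells, 2,000/well; compound pinned in; 16 hr, 37 °C, 5% CO2; ONE-Glo, 30 min RT; luminescence on CCD imager.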
SMN2 splice enh: enhancers of SMN2 splice variant expression; HEK293 SMN2-luciferase splicing reporter, luminescence, 30-36 h; Potency, µM (series often up to 46.1 µM), inactives show top-dose activity change, positive = activation, most hits filed as activators; 210,000 tested, 2.8% active; AID 1458; note: % of control where 0% means no effect; nearly all actives have a fitted effect of over 55% in size
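HEK293 cells carry an SMN2 minigene-luciferase reporter in which exon 7 inclusion puts luciferase in frame. Cells were seeded at 2000 cells/well, attached for 10-12 hours, then exposed to compounds for 30-36 hours at 37C before ONE-Glo luminescence.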
FLuc counter: firefly luciferase modulation, counter-screen for miR-21 project; 360,000 tested, 6.9% active; purified FLuc, Km substrates, luminescence inhibition; Potency, µM (doses to about 57.5 µM), for the others: at the top dose activity change, negative = inhibition, actives largely listed as inhibitors; AID 588342; P08659;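 note: plate controls were vehicle for no effect and reference inhibitor for full effect; nearly all actives have a fitted effect of over 55% in size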
Target sequence (P08659 whole entry, looked up): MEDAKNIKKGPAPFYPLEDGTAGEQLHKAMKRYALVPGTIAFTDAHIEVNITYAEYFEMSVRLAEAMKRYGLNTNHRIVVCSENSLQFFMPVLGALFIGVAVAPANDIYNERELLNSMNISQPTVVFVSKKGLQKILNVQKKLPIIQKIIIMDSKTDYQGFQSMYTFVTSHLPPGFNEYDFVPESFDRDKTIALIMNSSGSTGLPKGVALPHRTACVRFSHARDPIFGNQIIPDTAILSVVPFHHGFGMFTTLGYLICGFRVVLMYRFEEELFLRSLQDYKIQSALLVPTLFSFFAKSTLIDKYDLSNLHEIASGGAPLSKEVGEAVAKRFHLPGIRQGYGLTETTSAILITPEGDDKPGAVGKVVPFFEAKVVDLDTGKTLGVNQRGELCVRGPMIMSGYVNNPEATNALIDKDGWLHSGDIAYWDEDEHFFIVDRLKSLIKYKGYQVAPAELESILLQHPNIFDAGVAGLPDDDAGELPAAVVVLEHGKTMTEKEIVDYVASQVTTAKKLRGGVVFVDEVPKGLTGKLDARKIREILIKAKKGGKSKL
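Purified P. pyralis luciferase (10nM final) with 10uM D-luciferin and 10uM ATP (Km levels) in 50mM Tris acetate pH 7.5, 10mM Mg acetate, 0.01% Tween-20, 0.05% BSA; qHTS 6-point titration, ~60 µM downward; luminescence read.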
An asterisk follows results filed as active. Calls come from the whole dose curve; as a rule, active = well fitted curve in the direction sought with a large enough effect; inconclusive = small, poorly fitted or top-dose-only effect, or another doubt; inactive = no such curve, though single readings can be large; an effect the other way counts as inactive or inconclusive. Potency is the fitted concentration of half-maximal effect.

`CC(=O)c1ccc(OCc2ccccc2)c(C)c1O` gave NPC1 promoter act 15.5%, ELG1 repair inh inconclusive, Rab9 prom act 3.8%, ELG1 genotoxic inconclusive, SMN2 splice enh inconclusive and FLuc counter 16.9µM*.
Cc1ccnc(Nc2nc(-c3ccc(O)c(O)c3)cs2)c1 was read as NPC1 promoter act inconclusive, ELG1 repair inh inconclusive, Rab9 prom act -4.4%, ELG1 genotoxic 5.8µM* and FLuc counter 6.01µM*.
Cc1nn(Cc2ccc(C(=O)NN)o2)c(C)c1Cl was read as NPC1 promoter act 2.6%, ELG1 repair inh inconclusive, Rab9 prom act 1.5%, ELG1 genotoxic -1.1% and FLuc counter 3.4%.
Screening Cc1cccc(N2CCN(c3c4c(nc5nncn35)CCC4)CC2)c1C returned SMN2 splice enh -1.0% and FLuc counter -0.7%.
Screening CC(=O)c1ccc(NC(=O)CCc2c(C)nn(-c3ccc(N4CCCCC4)nn3)c2C)cc1 returned FLuc counter 8.49µM*.
`COc1ccc(CC(=O)N2CCN(C(=O)c3ccco3)CC2)cc1` gave NPC1 promoter act 3.1%, ELG1 repair inh 7.9%, Rab9 prom act -3.2%, ELG1 genotoxic -2.1%, SMN2 splice enh 18.7% and FLuc counter 2.6%.
Screening COc1ccc(Cc2noc(CN(C)CCc3ccccc3)n2)cc1OC returned NPC1 promoter act -6.2%, ELG1 repair inh inconclusive, Rab9 prom act -0.3%, ELG1 genotoxic -13.1% and FLuc counter 0.7%.
For COC(=O)c1cc(NC(=O)CN(c2cccc(OC)c2)S(=O)(=O)c2ccccc2)ccc1Cl the results were NPC1 promoter act -1.4%, ELG1 repair inh inconclusive, Rab9 prom act -1.3%, ELG1 genotoxic -11.1% and FLuc counter 0.4%.
O=C(Nc1ccc(SC(F)(F)F)cc1)c1ccccn1 was read as NPC1 promoter act inconclusive, ELG1 repair inh inconclusive, Rab9 prom act 1.41µM*, ELG1 genotoxic 2.31µM*, SMN2 splice enh 2.24µM* and FLuc counter 0.849µM*.
Screening Cc1cc(O)c(/C=N/Nc2cccc(Cl)c2)c(=O)o1 returned NPC1 promoter act 18.5%, ELG1 repair inh -0.2%, Rab9 prom act 1.3%, ELG1 genotoxic 9.8%, SMN2 splice enh -24.0% and FLuc counter 15.1µM*.
`CC(NC(=O)C1CC1)c1ccc(-c2ccccc2)cc1` (configuration not stated) gave NPC1 promoter act -0.9%, ELG1 repair inh 3.5%, Rab9 prom act 9.6%, ELG1 genotoxic 0.8% and FLuc counter -0.9%.
CC(C)C(NC(=O)c1ccccc1F)C(=O)OCC(=O)c1ccc(F)cc1 (configuration not stated) was read as NPC1 promoter act 0.6%, ELG1 repair inh 3.4%, Rab9 prom act inconclusive, ELG1 genotoxic 6.6%, SMN2 splice enh -2.1% and FLuc counter 3.01µM*.
O=C(O/N=C(\c1ccccc1)c1ccccn1)c1ccc(Cl)c(Cl)c1 was read as NPC1 promoter act -2.8%, ELG1 repair inh 5.9%, Rab9 prom act -3.0%, ELG1 genotoxic -0.1%, SMN2 splice enh -26.3% and FLuc counter 2.3%.
For COc1ccccc1-n1cnc2cc(NCc3ccccc3O)ccc21 the results were NPC1 promoter act -1.9%, ELG1 repair inh inconclusive, Rab9 prom act 13.4%, ELG1 genotoxic 5.6% and FLuc counter inconclusive.
CN(C(=O)COC(=O)Cc1c(Cl)cccc1Cl)C1CCS(=O)(=O)C1 (configuration not stated) was read as NPC1 promoter act -1.3%, ELG1 repair inh 1.2%, Rab9 prom act -0.8%, ELG1 genotoxic 3.4% and FLuc counter 1.3%.
`COc1ccc(CC(=O)Nc2nc(-c3cc(OC)ccc3OC)cs2)cc1` gave NPC1 promoter act -7.7%, ELG1 repair inh inconclusive, Rab9 prom act -5.2%, ELG1 genotoxic -10.1%, SMN2 splice enh -38.6% and FLuc counter -2.9%.
For NC(=O)c1cc(Cl)ccc1OCC(=O)Nc1ccc2c(c1)OCO2 the results were NPC1 promoter act 1.41µM*, ELG1 repair inh inconclusive, Rab9 prom act 1.26µM*, ELG1 genotoxic inconclusive and FLuc counter 0.849µM*.
